From PubChem
ELG1 genotox = genotoxicity induction in ELG1-luciferase HEK293T cells. HEK293T ELG1-luciferase reporter, luminescence, 16 h. Potency, µM (top dose mostly 46 µM), inactives show top-dose activity change, positive = activation, hits mostly activators. 1.3% of 330,000 active. AID 504466; further: % of control where 0% means no effect; nearly all actives have a fitted effect of over 60% in size
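Screening used a luciferase reporter fused to human ELG1 in HEK293T cells. Luminescence was read on a CCD plate imager after 16 hr exposure and 30 min ONE-Glo incubation.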
FLuc modulator = inhibits or activates purified firefly luciferase, miR-21 counter-screen; 6.9% of 360,000 active; Potency, µM (doses to about 57.5 µM), without a hit: at the top dose activity change, negative = inhibition, most hits filed as inhibitors; P08659; purified FLuc, Km substrates, luminescence inhibition; AID 588342;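 further: plate controls were vehicle for no effect and reference inhibitor for full effect; nearly all actives have a fitted effect of over 55% in size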
Target sequence (P08659 whole entry, looked up): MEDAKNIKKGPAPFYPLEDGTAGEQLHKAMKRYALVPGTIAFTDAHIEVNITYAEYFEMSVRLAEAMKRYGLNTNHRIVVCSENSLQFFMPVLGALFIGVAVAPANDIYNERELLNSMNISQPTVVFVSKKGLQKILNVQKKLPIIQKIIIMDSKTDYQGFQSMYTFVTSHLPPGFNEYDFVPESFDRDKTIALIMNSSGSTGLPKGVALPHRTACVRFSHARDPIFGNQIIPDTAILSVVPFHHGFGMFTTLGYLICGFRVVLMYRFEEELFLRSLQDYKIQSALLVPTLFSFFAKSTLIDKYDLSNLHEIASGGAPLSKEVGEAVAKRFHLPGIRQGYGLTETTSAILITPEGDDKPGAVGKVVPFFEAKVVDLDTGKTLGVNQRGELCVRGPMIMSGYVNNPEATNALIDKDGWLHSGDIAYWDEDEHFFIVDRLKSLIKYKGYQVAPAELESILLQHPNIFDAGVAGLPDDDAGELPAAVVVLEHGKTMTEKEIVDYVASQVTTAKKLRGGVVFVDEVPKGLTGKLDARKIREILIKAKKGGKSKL
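Purified P. pyralis luciferase, 10 nM final, with Km-level 10 uM D-luciferin and 10 uM ATP in 50 mM Tris acetate pH 7.5, 10 mM Mg acetate, 0.01% Tween-20, 0.05% BSA; 6-point qHTS titration about 60 µM downward; luminescence read.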
NPC1 prom act = activates the NPC1 promoter | AID 485313 | 2.4% of 320,000 active | Huh7 NPC1 promoter luciferase reporter, 24 h | Potency, µM (highest dose often 9.22 µM), for inactives: at the highest dose activation, usual class: activators; further: % of control where 0% means no effect; nearly all actives have a fitted effect of over 60% in size
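Huh7 cells stably carrying NPC1 promoter–luciferase, plated in Opti-MEM with 10% FBS for 2 h, were exposed to compound in DMSO for 24 h at 37 °C; luciferase reagent was added for 10 min and luminescence read.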
SMN2 splice enh = SMN2 splice variant enhancement; Potency, µM (titrated, usually from 46.1 µM), for inactives: top-dose activity change, positive = activation, hits mostly activators; 2.8% of 210,000 active; HEK293 SMN2-luciferase splicing reporter, luminescence, 30-36 h; further: % of control where 0% means no effect; nearly all actives have a fitted effect of over 55% in size
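qHTS luciferase splicing reporter: luminescence rises when SMN2 exon 7 is included in transfected HEK293 cells. Compound exposure lasted 30-36 h at 37C, with 4.5 mM final sodium butyrate as control, followed by a ONE-Glo read.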
ELG1 DNA repair = ELG1-dependent DNA repair inhibition | HEK293T ELG1-luciferase reporter, luminescence, 16 h; DNA damage induced by 5-fluorouridine | Potency, µM (titrated, usually from 46.1 µM), for inactives: top-dose activity change, negative = inhibition, actives largely listed as inhibitors | 2.3% of 330,000 active; further: on the % scale 0 is the no-effect control and ±100 the full control effect; nearly all actives have a fitted effect of over 55% in size
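In this reporter screen, reduction of luminescence relative to DMSO vehicle indicated activity. Compounds and 5-fluorouridine were added together to 2,000 cells per well, incubated for 16 hr at 37 °C, then developed with ONE-Glo.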
Rab9 prom act = Rab9 promoter activation. Potency, µM (top dose mostly 9.22 µM), for inactives: at the top dose activation, negative = inhibition, usual class: activators. 2.8% of 320,000 active. Huh7 Rab9 promoter-luciferase reporter, luminescence, 24 h; further: % of control where 0% means no effect; nearly all actives have a fitted effect of over 60% in size
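Steps: seed 1500 Huh7 Rab9-luc cells per well, rest 2 h at 37 °C; add compound in DMSO; incubate 24 h; add luciferase reagent, 10 min ambient; read luminescence.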
* marks the source's active call; other numbers are inactive results; ? = inconclusive; . = not tested or not shown; [ ] = remark or other dose. In the library only some 9.2% were active in any assay of this set; here they are far more common. The call rests on the fitted dose curve; in most records, active means well fitted curve in the direction sought with a large enough effect; inconclusive means small, poorly fitted or top-dose-only effect, or another doubt; inactive means no such curve, though single readings can be large; an effect the other way counts as inactive or inconclusive. Potency means the concentration at half of the fitted maximal effect.

SMILES | ELG1 genotox | FLuc modulator | NPC1 prom act | SMN2 splice enh | ELG1 DNA repair | Rab9 prom act
O=C(c1ccncc1)N1CCc2ccccc2C1 | 1% | 0% | 1% | . | 23% | -2%
CC(=C/c1ccc(C(C)C)cc1)/C=N/NC(=O)c1ccncc1 | 1% | 2.7µM* | 25% | 2%[1.84 µM] | ? | 28%
O=C(O)c1ccccc1SCc1nc2ccccn2c1Br | 2% | ? | 0% | 6% | 8% | 1%
S=C(c1ccc(-c2ccc(Br)cc2)o1)N1CCOCC1 | ? | 3µM* | 3.5µM* | . | ? | 2µM*
CCC(=O)n1nc(-c2ccc(Cl)cc2)nc1NCc1ccccc1 | 21µM* | -2% | 18% | 11% | ? | ?
O=C(CN1C(=O)c2ccccc2S1(=O)=O)c1ccccc1F | 5% | 11µM* | ? | . | ? | ?
COc1ccc(N/C=C\C(=O)c2ccc3c(c2)OCO3)cc1 | ? | 0.27µM* | 1.8µM* | ? | ? | 3.5µM*
COC(=O)c1ccc(N/N=C/c2cc([N+](=O)[O-])cc(OC)c2O)cc1 | 10% | ? | 6% | . | ? | -2%
Cc1cccc(N=Cc2cc(Br)cc(Cl)c2O)c1 | -1% | ? | 0% | -6% | 11% | -2%
COc1ccc(/C=C/C(=O)Nc2ccc(N3CCOCC3)cc2)cc1 | -1% | -15% | 1% | -29% | 8% | -3%
CCOc1cc(/C=C2\C(=O)NN(c3ccccc3)C2=O)cc([N+](=O)[O-])c1O | 18% | 17µM* | -2% | 23% | 21% | 1%
CCCCOCCCNc1ncnc2c1[nH]c1ccccc12 | -13% | ? | -11% | -83% | ? | -22%
Cc1ccccc1Nc1nc(CSc2nnc(-c3ccoc3C)n2C)cs1 | 7% | 17µM* | 19% | 14% | 10% | 3%
COc1ccc(CCNC(=O)C2CCCN(c3nc4ccccc4s3)C2)cc1OC (stereo not drawn) | -10% | -14% | 12% | . | 18µM* | 0%
CCCN=C1N(CC)C[C@@H]2[C@@H]3C(=O)N(Cc4ccccc4)C(=O)[C@@H]3[C@](Cc3ccccc3)(C(=O)OC)N12 | 4% | . | . | . | 2% | .
COc1ccc(-c2cn3cccnc3n2)cc1NC(=O)Nc1cc(C)ccc1C | . | 2.4µM* | 19% | 10% | . | 4%
Cc1oc2cc3oc(=O)c(CCC(=O)N[C@H](C(=O)O)C(C)C)c(C)c3cc2c1C | 0% | ? | -4% | . | ? | 7%
CCC(C)NC(=O)c1ccccc1NC(=O)C1COc2ccccc2O1 (stereo not drawn) | -11% | 2% | 1% | . | ? | 11%
N#C/C(=C\c1cc([N+](=O)[O-])c(N2CCOCC2)cc1N1CCOCC1)c1nc2ccccc2[nH]1 | -6% | -2% | -2% | 1% | 21µM* | -1%
N#Cc1sc2nc3c(cc2c1N)CCCC3 | 16% | 13µM* | 14% | -9% | ? | -4%
CCOC(=O)N/N=C/c1ccccc1OCc1ccc(Cl)cc1 | 2% | 15µM* | -2% | 27% | 3% | -5%
CC(C)NC(=O)Nc1cccc2c1O[C@H](CN(C)S(C)(=O)=O)[C@@H](C)CN([C@H](C)CO)C2=O | 0% | . | . | . | 0% | .
Cc1ccc2c(COC(=O)c3ccccc3Br)cc(=O)oc2c1 | 15µM* | 2.7µM* | ? | . | ? | 3%
O=C(Cn1c(=O)n(-c2ccc(Cl)cc2)c(=O)c2oc3ccccc3c21)Nc1ccccc1 | . | 6% | . | . | . | .
Cc1ccc2c(C)c(C(=O)NCCN3CCOC3=O)oc2c1C | 7% | -17% | -2% | . | -3% | 5%
SMILES | ELG1 genotox | FLuc modulator | NPC1 prom act | SMN2 splice enh | ELG1 DNA repair | Rab9 prom act
O=C(c1ccc(NS(=O)(=O)c2ccc3c(c2)OCCO3)cc1)N1CCCCC1 | -12% | 7% | -5% | . | 23µM* | -4%
Cn1cnnc1SCC(=O)Nc1ccc2ccccc2c1 | 12% | ? | 8% | . | ? | 5%
CCOC(=O)c1c(C)[nH]c(C(=O)N2CCN(C(=O)OCC)CC2)c1C | 2% | -1% | -5% | . | 0% | 7%
O=C(C1CCN(S(=O)(=O)c2cccc3cccnc23)CC1)N1CCCC1 | -5% | -1% | 5% | 7% | -4% | -12%
CCc1ccc(C(=O)CCC2CCCCC2=O)cc1 (stereo not drawn) | 18µM* | 12µM* | ? | -4% | ? | ?
Cc1ccc(OCc2csc(N)n2)cc1 | ? | 24µM* | ? | 13µM* | ? | 4µM*
Cc1ccc(C2NC(=O)c3ccccc3N2)s1 (stereo not drawn) | 18µM* | ? | -3% | 10µM* | ? | 11%
COc1ccc(S(=O)(=O)N(CC(=O)NC2CC2)Cc2ccccc2)cc1 | 0% | -2% | -7% | . | 5% | 1%
COc1ccc(-n2cnc3cc(NS(=O)(=O)c4ccccc4)ccc32)cc1 | 3% | ? | 3% | 28% | ? | 0%
COc1cc2ncnc(NCc3ccco3)c2cc1OC | 6% | -4% | -4% | -1% | ? | 3%
CC(C)(C)c1ccc(-c2nc(-c3ccncc3)no2)cc1 | ? | 0.95µM* | 0.4µM* | 17% | ? | 0.45µM*
O=c1c2oc3ccccc3c2n(Cc2ccccc2Cl)c(=O)n1Cc1ccc2c(c1)OCO2 | . | -7% | . | . | . | .
CCn1c(CSc2nc(C)cc(C)n2)nnc1SCC(=O)Nc1nc(-c2ccccc2)cs1 | -6% | 1%[2.3 µM] | 0% | -9% | -5% | -7%
CC1=CC2=NC(=O)/C(=C\c3cc(C)n(-c4ccccc4F)c3C)C(=N)N2O1 | -2% | 6µM* | -1% | -6%[1.84 µM] | -25% | -4%
Cc1cc(C2=NNC(=NC3CC3)SC2)c(C)n1Cc1ccco1 | 18% | 0.12µM* | -34% | -70% | ? | -50%
O[C@@H](c1cc(C(F)(F)F)nc2c(Cl)cc(Cl)cc12)C1CCCCN1 (stereo partly drawn) | . | . | . | -1%[9.22 µM] | . | .
COC(=O)c1ccc(NC(=O)C(=O)c2cccn2C)cc1 | ? | 1.9µM* | 0.4µM* | 0.89µM* | ? | 0.35µM*
c1csc(-c2nc3ccccc3s2)c1 | ? | 2.7µM* | 2.5µM* | . | ? | 3.5µM*
Cc1ccc(-c2noc(CNc3ccccc3)n2)cc1 | ? | 19µM* | 19% | ? | ? | 23%
